Values joined by “and” are separate entries in the source; they are usually repeats but may differ in a detail not shown here. Identical values can stand only once. Results filed as inconclusive are left out. Where a call stands in place of a potency, no number is given. A structure can be active in one record and inactive in another. Active and inactive are the calls of the source. Unless noted, calls follow the shape of the dose curve; as a rule, active = well fitted curve in the direction sought with a large enough effect in the repeat runs; inconclusive = weak or mixed curves; inactive = no such curve, though single readings can be large; an effect the other way counts as inactive or inconclusive.
Tests used:
[1] = molecular target: Progesterone receptor (Homo sapiens) (UniProt P06401); assay: qHTS assay to identify small molecule agonists of the progesterone receptor (PR) signaling pathway (AID 1346784; calls by dose curve; also: nearly all actives have a fitted effect of over 30% in size; also: potency is read from the fitted curve at half-maximal effect)
Chain of Progesterone receptor (Homo sapiens) (P06401 whole entry, looked up): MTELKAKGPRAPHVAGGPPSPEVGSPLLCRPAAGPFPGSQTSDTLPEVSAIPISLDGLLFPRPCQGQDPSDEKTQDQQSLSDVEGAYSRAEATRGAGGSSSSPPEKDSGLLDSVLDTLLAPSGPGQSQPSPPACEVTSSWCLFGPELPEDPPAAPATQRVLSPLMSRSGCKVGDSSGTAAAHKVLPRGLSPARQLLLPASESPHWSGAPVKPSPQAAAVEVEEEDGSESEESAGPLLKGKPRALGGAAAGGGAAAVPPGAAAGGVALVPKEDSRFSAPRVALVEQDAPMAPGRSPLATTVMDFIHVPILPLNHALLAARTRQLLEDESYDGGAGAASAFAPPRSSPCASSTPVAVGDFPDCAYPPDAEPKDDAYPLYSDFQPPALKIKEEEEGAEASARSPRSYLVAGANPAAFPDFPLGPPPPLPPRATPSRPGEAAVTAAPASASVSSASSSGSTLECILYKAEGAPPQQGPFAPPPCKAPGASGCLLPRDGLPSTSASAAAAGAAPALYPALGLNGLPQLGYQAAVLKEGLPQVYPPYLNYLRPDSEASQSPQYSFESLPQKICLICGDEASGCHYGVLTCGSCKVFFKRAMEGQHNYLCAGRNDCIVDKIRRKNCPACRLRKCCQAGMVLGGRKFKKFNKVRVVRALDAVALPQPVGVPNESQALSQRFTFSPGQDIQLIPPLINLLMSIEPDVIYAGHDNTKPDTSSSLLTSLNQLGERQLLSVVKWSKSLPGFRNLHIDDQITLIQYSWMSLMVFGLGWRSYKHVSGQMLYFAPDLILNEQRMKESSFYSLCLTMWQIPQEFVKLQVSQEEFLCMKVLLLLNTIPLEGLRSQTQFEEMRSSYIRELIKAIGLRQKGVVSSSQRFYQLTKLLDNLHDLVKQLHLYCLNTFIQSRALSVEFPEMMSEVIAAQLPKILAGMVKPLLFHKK
Summary of the method: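 Agonist qHTS: compounds pinned onto 3,000 PR-UAS-bla HEK 293T cells per well in charcoal-stripped serum medium, 16hr at 37C, then beta-lactamase activity measured by LiveBLAzer FRET fluorescence after 2 hours at room temperature.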

[2] = molecular target: Progesterone receptor (Homo sapiens) (UniProt P06401); assay: qHTS assay to identify small molecule antagonists of the progesterone receptor (PR) signaling pathway (AID 1346795; active = well fitted inhibition curve with a large enough effect in the signal ratio in the repeat runs, not every such curve was filed as active; the % refers to the signal ratio; also: potency is read from the fitted curve at half-maximal effect)
Summary of the method: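 Antagonist mode with agonist R5020 at 1 nM final and 16 hr incubation at 37C. Reporter was beta-lactamase driven by UAS in HEK293T (PR-UAS-bla), 2% charcoal-stripped serum; signal from LiveBLAzer FRET substrate, 2 hr at room temperature.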

[3] = qHTS assay to identify small molecule antagonists of the progesterone receptor (PR) signaling pathway - cell viability counter screen (AID 1346798); also: nearly all actives have a fitted effect of over 50% in size; also: potency is read from the fitted curve at half-maximal effect
Summary of the method: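 Cytotoxicity read as CellTiter-Glo luminescence (30 min, room temperature) in the same wells as the beta-lactamase readout. HEK293T PR-UAS-bla cells in charcoal-stripped 2% FBS received compound and R5020, then 16 h at 37C, 5% CO2.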

[4] = qHTS assay to identify small molecule agonists of the progesterone receptor (PR) signaling pathway - cell viability counter screen (AID 1346799; calls by dose curve; also: nearly all actives have a fitted effect of over 45% in size; also: potency is read from the fitted curve at half-maximal effect)
Summary of the method: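 Cytotoxicity measured by CellTiter-Glo luminescence (30 min, RT) in the same wells as the PR beta-lactamase agonist read. Those HEK293T cells had 16 h compound treatment at 37 C in 2% charcoal-stripped FBS medium.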

[5] = qHTS assay to identify small molecule antagonists of the TGF-beta/Smad signaling pathway - cell viability counter screen (AID 1346824); also: nearly all actives have a fitted effect of over 50% in size; also: potency is read from the fitted curve at half-maximal effect
Summary of the method: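 SBE-bla HEK 293T cells were plated overnight at 37 C, then given compounds in DMSO plus TGF-beta1 (added as 0.25 ng/mL solution) for 5 hr. After the bla read, CellTiter-Glo was added to the same wells and luminescence read after 30 min at room temperature.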

[6] = qHTS assay to identify small molecule agonists of the TGF-beta/Smad signaling pathway - cell viability counter screen (AID 1346829); also: nearly all actives have a fitted effect of over 45% in size; also: potency is read from the fitted curve at half-maximal effect
Summary of the method: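 HEK 293T SBE-bla line, 5 hr compound exposure at 37 C, multiplexed CellTiter-Glo viability read by luminescence.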

[7] = qHTS assay to identify small molecule agonists of the TGF-beta/Smad signaling pathway (AID 1346859; active = well fitted activation curve with a large enough effect in the signal ratio in the repeat runs, not every such curve was filed as active; the % refers to the signal ratio; also: series mostly up to about 77 µM)
Summary of the method: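 Fluorescence (ex 405 nm; em 460 and 530 nm) was read 2 h after LiveBLAzer FRET substrate at RT. The preceding compound treatment of overnight-plated SBE-bla HEK293T cells lasted 5 h at 37 C.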

[8] = molecular target: Thyrotropin-releasing hormone receptor (Homo sapiens) (UniProt P34981); assay: qHTS assay to identify small molecule agonists of the thyrotropin-releasing hormone receptor (TRHR) signaling pathway (AID 1346891; calls by dose curve; also: series mostly up to about 58 µM)
Chain of Thyrotropin-releasing hormone receptor (Homo sapiens) (P34981 whole entry, looked up): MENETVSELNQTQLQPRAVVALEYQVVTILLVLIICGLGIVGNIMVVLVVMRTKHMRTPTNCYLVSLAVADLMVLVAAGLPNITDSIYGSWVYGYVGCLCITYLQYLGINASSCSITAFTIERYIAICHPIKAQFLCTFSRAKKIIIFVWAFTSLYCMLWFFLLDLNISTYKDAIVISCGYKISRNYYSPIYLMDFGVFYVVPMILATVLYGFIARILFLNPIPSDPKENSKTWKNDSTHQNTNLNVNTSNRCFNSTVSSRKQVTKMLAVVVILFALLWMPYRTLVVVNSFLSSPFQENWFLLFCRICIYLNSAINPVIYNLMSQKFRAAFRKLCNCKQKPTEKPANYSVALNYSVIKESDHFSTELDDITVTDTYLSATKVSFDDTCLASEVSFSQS
Summary of the method: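 Agonist-mode intracellular calcium readout: kinetic fluorescence over 3 min at 1 s intervals after compound addition to TRHR-HEK293 cells (18 h seeded, 2 h dye-loaded at 37 C). Fifteen concentrations, triplicates.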

[9] = molecular target: Thyrotropin-releasing hormone receptor (Homo sapiens) (UniProt P34981); assay: qHTS assay to identify small molecule antagonists of the thyrotropin-releasing hormone receptor (TRHR) signaling pathway (AID 1346877; active = well fitted inhibition curve with a large enough effect in the repeat runs, not every such curve was filed as active; also: series mostly up to about 51 µM)
Summary of the method: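 Calcium signal in dye-loaded TRHR/HEK293 cells; compounds added 5 min before TRH (1 nM final); fluorescence monitored 3 min at 1 s steps.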

Row | Compound | Potency [1] | Potency [2] | Potency [3] | Potency [4] | Potency [5] | Potency [6] | Potency [7] | outcome [8] | Potency [9]
1 | CC1(C)Cc2cccc(O)c2O1 | inactive | inactive | inactive | inactive | inactive | inactive | inactive | inactive | –
2 | CCCCC(C#N)(Cn1cncn1)c1ccc(Cl)cc1 (stereo not drawn) | inactive | 30.5 µM (active) | – | inactive | inactive | inactive | inactive | inactive | inactive
3 | CCCCCCCCCC(CC)c1ccc(S(=O)(=O)O)cc1 (stereo not drawn) | – | – | 30.9 µM (active) and 29.8 µM (active) and 27.3 µM (active) | 27 µM (active) [middle of 4 runs] | inactive | inactive | inactive | – | –
4 | CC(C)(c1ccc(OCC2CO2)cc1)c1ccc(OCC2CO2)cc1 (stereo not drawn) | – | – | inactive | inactive | inactive | inactive | inactive | inactive | inactive
5 | ClC(Cl)=C(Cl)C(Cl)=C(Cl)Cl | inactive | inactive | – | inactive | inactive | inactive | inactive | inactive | inactive
6 | CCN(CC)C(=O)C(C)Oc1cccc2ccccc12 (stereo not drawn) | inactive | – | – | inactive | inactive | inactive | inactive | inactive | –
7 | c1ccc2c(c1)Nc1ccccc1S2 | 1.54 µM (active) and inactive | – | inactive | inactive | inactive | inactive | inactive | inactive | –
8 | CCC(=O)Nc1ccc(Cl)c(Cl)c1 | inactive | – | – | inactive | inactive | inactive | inactive | inactive | inactive
9 | CC(C)COC(=O)c1ccccc1C(=O)OCC(C)C | inactive | inactive | – | inactive | inactive | inactive | inactive | inactive | –
10 | CCC[CH2][Sn]([Cl])([Cl])[CH2]CCC | – | 0.196 µM (active) | 1.1 µM (active) and 1.37 µM (active) | 1.1 µM (active) and 1.37 µM (active) | 8.82 µM (active) and 13.8 µM (active) | 7.01 µM (active) and 15.5 µM (active) | – | inactive | –
11 | O=S(=O)(O)C(F)(F)C(F)(F)C(F)(F)C(F)(F)C(F)(F)C(F)(F)C(F)(F)C(F)(F)F | inactive | – | – | 41.2 µM (active) and inactive and 17.2 µM (active) | inactive | inactive | inactive | – | –
12 | CC(C)(c1ccccc1)c1ccc(O)cc1 | inactive | 7.63 µM (active) and 9.69 µM (active) | – | inactive | inactive | inactive | inactive | inactive | –
13 | ClCC(Cl)CCl | inactive | inactive | – | inactive | inactive | inactive | inactive | inactive | inactive
14 | CCC/C=N/O | inactive | inactive | inactive | inactive | inactive | inactive | inactive | inactive | –
15 | CNC(=O)Oc1cccc2c1OC(C)(C)C2 | inactive | inactive | – | inactive | inactive | inactive | inactive | inactive | –
16 | CNC(=O)CSP(=S)(OC)OC | inactive | inactive | inactive | inactive | inactive | inactive | inactive | inactive | inactive
